This note sets out measurements from PubChem BioAssay AID602127 (Broad Institute, 2011).

This assay has as its target Cyclin-dependent kinase 2 (Homo sapiens) (UniProt P24941). The assay can be described thus: inhibition of human CDK2/cyclin A – biochemical, cherry-picked samples, selectivity assay for Dyrk1A inhibitor project, dose response (AID 602127).

Results with a measured potency or affinity are listed apart. The source made the active and inactive calls.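 How the source made its calls: active means every repeat test judged active, meaning a falling signal with potency within twice the top valid dose; inconclusive means repeat tests disagree on the call; inactive means every repeat test inactive, including signal moving upward.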

With `O=C(O)COc1ccc(/C=C/c2nc3ccc([N+](=O)[O-])cc3s2)cc1`, the outcome was inactive. To `COc1cccc(Nc2nc(-c3ccc(O)cc3)cs2)c1` belongs “inactive”; to `COc1cc(C(=O)Nc2cccc(-c3nncn3C)c2)cc(OC)c1OC`, “inactive”.

Take `c1csc(CNc2ncnc3ccc(-c4ccoc4)cc23)c1`: the compound was called inactive. Regarding `CN(Cc1nccs1)c1ncnc2ccc(-c3ccc4c(c3)OCO4)cc12`, the compound was classed as inactive. On to `c1nc(NCC2CCCO2)c2cc(-c3ccc4c(c3)OCO4)ccc2n1` (stereo unspecified), for which the outcome was inactive. As for `Cc1cc(NCCCn2ccnc2)n2ncc(-c3ccc(Cl)cc3)c2n1`, the entry is “inactive”. To `O=C(COc1ccccc1)Nc1cccc(-c2cn3cccnc3n2)c1` belongs “inactive”; to `c1coc(CCNc2ncnc3ccc(-c4ccc5c(c4)OCO5)cc23)c1`, “inactive”; to `O=C(NCc1ccco1)c1sc2ccccc2c1Cl`, “inactive”. To `CN(C)S(=O)(=O)c1ccc(NC(=O)c2cc3ccccc3o2)cc1` belongs “inactive”; to `O=C(Nc1nc(-c2ccncc2)cs1)c1ccco1`, “inactive”.

As to `O=C(Nc1nc(-c2ccc3c(c2)OCCO3)cs1)c1ccco1`, the compound was called inactive.

For the compound `Cc1ccc(CNc2ncnc3ccc(-c4ccc5c(c4)OCO5)cc23)o1`, the compound was classed as inactive. As for `Cc1occc1CNc1ncnc2ccc(-c3ccc4c(c3)OCO4)cc12`, the entry is “inactive”. To `Clc1ccc(CNc2ncncc2-c2ccc3c(c2)OCO3)cc1` belongs “inactive”; to `Clc1ccc(CNc2nccc(-c3ccc4[nH]ncc4c3)n2)cc1Cl`, “inactive”; to `Fc1c(-c2ccc3ncnc(NCc4cccs4)c3c2)ccc2c1OCO2`, “inactive”.

For `Clc1ccc(CNc2nccc(-c3ccc4cn[nH]c4c3)n2)cc1Cl`, the outcome was inactive.

For `c1cncc(CNc2ccnc(-c3ccc4[nH]ncc4c3)n2)c1`, the compound was called inactive.

Turning to `O=C(CSc1nnnn1-c1ccc(O)cc1)Nc1ccc(N2CCOCC2)c(Cl)c1`, the result was inactive. `Cc1csc(CN(C)c2ncnc3ccc(-c4ccc5c(c4)OCO5)cc23)n1`: the compound was classed as inactive.

In the case of `N#Cc1c(C(F)(F)F)cc(-c2cccc(Cl)c2)[nH]c1=O`, the call was inactive. With `CCN1CCN(Cc2ccc(NC(=O)c3ccc(C)c(NC(=O)N4CCNC4=O)c3)cc2C(F)(F)F)CC1`, the call was inactive.

For the compound `COc1ccc(-c2[nH]ncc2-c2ccc3c(c2)OCCO3)c(O)c1`, the result was inactive.

`c1csc(CCNc2ncnc3ccc(-c4ccc5c(c4)OCO5)cc23)c1`: the call was inactive.

Consider `CCN1CCN(Cc2ccc(NC(=O)c3ccc(C)c(/C=C/c4cnc(Nc5cc(N6CCNCC6)nc(C)n5)cn4)c3)cc2C(F)(F)F)CC1`, for which the compound was called inactive. To `COc1cccc(NC(=O)Nc2ccc3c(c2)N(C)C(=O)CS3)c1` belongs “inactive”; to `COc1cccc(NC(=O)c2sc(NC(=O)c3ccncc3)nc2C)c1`, “inactive”. For the compound `Cc1nc(NC(=O)c2ccccc2)sc1-c1csc(NCc2ccco2)n1`, the result was inactive.

Regarding `COc1cccc(Nc2nc(NCCO)c3ccccc3n2)c1`, the result was inactive. As for `Cc1nc(CN(C)c2ncnc3ccc(-c4ccc5c(c4)OCO5)cc23)cs1`, the entry is “inactive”; as for `CC(Nc1nc(-c2cccnc2)nc2ccccc12)c1ccc(F)cc1` (stereo unspecified), “inactive”; as for `CCN(Cc1cccs1)c1ncnc2ccc(-c3ccc4c(c3)OCO4)cc12`, “inactive”. To `Clc1ccc(CNc2nccc(-c3ccc4c(c3)OCCO4)n2)cc1Cl` belongs “inactive”; to `c1cncc(CNc2ccnc(-c3ccc4cn[nH]c4c3)n2)c1`, “inactive”. To `COCCNC(=O)c1ccc2c(c1)nc(C)n2-c1cccc(F)c1` belongs “inactive”.

For `CCCNc1ncnc2ccc(-c3ccc4c(c3)OCO4)cc12`, the compound was called inactive. To `CN(C)S(=O)(=O)c1ccc(Cl)c(C(=O)Nc2cccc3ncccc23)c1` belongs “inactive”; to `Cc1nc(CNc2ncnc3ccc(-c4ccc5c(c4)OCO5)cc23)cs1`, “inactive”; to `O=C(Nc1nc2c(s1)CCCC2)c1ccc(N2C(=O)CCC2=O)cc1`, “inactive”. To `CC(=O)Nc1ccc(Nc2cc(C)nc3c(-c4ccccc4)cnn23)cc1` belongs “inactive”; to `CCOC(=O)c1ccc(-c2ccc3ncnc(N(C)Cc4sccc4C)c3c2)o1`, “inactive”; to `Clc1ccc(Nc2nccc(-c3ccc4c(c3)OCO4)n2)cc1`, “inactive”. `COc1ccc(-c2cc(NCCc3ccncc3)n3ncnc3n2)cc1`: the result was inactive. To `CC(=O)Nc1ccc(SCc2ncc(-c3ccccc3)o2)cc1` belongs “inactive”; to `NC(=O)c1c(NC(=O)c2ccc(N3C(=O)CCC3=O)cc2)sc2c1CCCC2`, “inactive”.

For `c1cncc(-c2nc(NCc3ccco3)c3ccccc3n2)c1`, the outcome was inactive. As for `COc1ccc(-c2nccc(NCc3ccc(C)cc3)n2)cc1`, the entry is “inactive”; as for `Clc1ccc(CNc2ccnc(-c3ccc4[nH]ncc4c3)n2)cc1Cl`, “inactive”. To `COc1ccc2c(Cl)c(C(=O)NCc3ccco3)sc2c1` belongs “inactive”. To `Clc1ccc(CNc2cc(-c3ccc4c(c3)OCO4)ncn2)cc1` belongs “inactive”; to `Clc1ccc(CNc2nccc(-c3ccc4c(c3)OCO4)n2)cc1Cl`, “inactive”. On to `c1cc(-c2ccc3c(c2)OCO3)nc(Nc2ccc3c(c2)OCO3)n1`, for which the compound was called inactive.

On to `Cc1nc(NC(=O)c2ccccc2)sc1-c1csc(N)n1`, for which the call was inactive. For `CN(Cc1cccs1)c1ncnc2ccc(-c3ccc4c(c3)OCO4)cc12`, the call was inactive.

As for `CC1Cc2ccccc2N1c1ncnc2nc[nH]c12` (stereo unspecified), the compound was classed as inactive. To `Cc1ccsc1CNc1ncnc2ccc(-c3ccc4c(c3)OCO4)cc12` belongs “inactive”. To `COc1ccc2c(c1)CCc1c-2n[nH]c1C(=O)O` belongs “inactive”; to `Cc1noc(NS(=O)(=O)c2ccc(NC(=O)c3oc4ccc(F)cc4c3C)cc2)c1C`, “inactive”; to `Cc1noc(NS(=O)(=O)c2ccc(NC(=O)c3oc4ccc(Cl)cc4c3C)cc2)c1C`, “inactive”.
